Experiment [1] deals with T1, Aspartate--tRNA(Asp/Asn) ligase (Mycobacterium tuberculosis (strain ATCC 25618 / H37Rv)) (UniProt P9WFW3).
T1 sequence (whole entry): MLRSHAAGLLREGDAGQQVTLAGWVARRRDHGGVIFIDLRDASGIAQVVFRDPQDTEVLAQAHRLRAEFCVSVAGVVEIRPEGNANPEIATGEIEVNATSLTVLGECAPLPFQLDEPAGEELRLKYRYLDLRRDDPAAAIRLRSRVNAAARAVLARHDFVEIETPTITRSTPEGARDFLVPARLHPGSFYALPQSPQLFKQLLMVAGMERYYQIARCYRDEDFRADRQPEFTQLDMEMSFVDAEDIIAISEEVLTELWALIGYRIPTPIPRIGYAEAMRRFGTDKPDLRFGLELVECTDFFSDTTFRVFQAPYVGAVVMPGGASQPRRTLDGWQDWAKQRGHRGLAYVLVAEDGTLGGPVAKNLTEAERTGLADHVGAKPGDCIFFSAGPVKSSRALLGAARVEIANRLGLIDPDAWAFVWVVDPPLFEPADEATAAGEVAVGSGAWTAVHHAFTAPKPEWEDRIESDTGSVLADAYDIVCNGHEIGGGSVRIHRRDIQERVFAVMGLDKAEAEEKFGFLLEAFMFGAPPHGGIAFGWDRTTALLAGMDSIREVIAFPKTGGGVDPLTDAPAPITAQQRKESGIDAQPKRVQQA
The experiment in a line: Assay for Asp RNA synthetase-1 from Mycobacterium tuberculosis. In kind it is functional. The arrangement: scale not given: direction of the effect not stated beside the values. The following applies: 30 µM.

Experiment [2] deals with Shiga toxin 2 (Escherichia coli O157:H7) (UniProt P09385+P09386). The experiment in a line: E. coli 0.157:H7 Shiga Toxin SOP - stx2 screening assay. The format is functional. The arrangement: scale not given: direction of the effect not stated beside the values. The following applies: 30 µM.

In the case of `COc1ccccc1CC(=O)NS(=O)(=O)c1ccc(C(N)=O)cc1`, the Percent Effect in experiment [1] is 1.21%; in experiment [2] it was 7.74%.

Consider `Cc1ccc(NC(=O)Nc2cnc(N3CCN(C)CC3)nc2)c(Cl)c1`, for which the Percent Effect in experiment [1] was -3.19%; in experiment [2], -20.4%.

`CC(NC(=O)N1CCN(c2ccc(Cl)cc2)CC1)C(=O)N1CCSCC1` (stereo not drawn): the Percent Effect is -5.11% in experiment [1] and 11.9% in experiment [2].

For the compound `CCCOc1ccc(CNC(=O)N2CCC(C(N)=O)C2)cc1` (stereo not drawn), the figures for the Percent Effect in experiment [1] and in experiment [2] were 0.4% and -0.133%, respectively.

Consider `COC[C@@]12CC[C@@H](N3CCOCC3)C[C@H]1CCN(c1ncccc1Cl)C2`, for which the Percent Effect in experiment [1] is -2.31%; in experiment [2], 23%.

`CC(O)CN1CCC(CNCc2ccccc2OC(F)(F)F)CC1` (stereo not drawn): the Percent Effect in experiment [1] is -1.43%; in experiment [2] it was 5.19%.

Consider `CC(C)CNC(=O)[C@H]1CCS(=O)(=O)[C@@H]2CN(Cc3cccc(Cl)c3)C[C@H]12`, for which the Percent Effect in experiment [1] was -3.06%; in experiment [2] it was -29.7%.

Consider `O=C(C1CC1)N1CCN(Cc2coc(-c3ccc(Cl)cc3)n2)CC1`, for which the figures for the Percent Effect in experiment [1] and in experiment [2] were -1.18% and 7.92%, respectively.

Regarding `Cc1ccc(N2CCCC3(COCCN(c4nccs4)C3)C2)nn1` (stereo not drawn), the Percent Effect in experiment [1] was -0.638%; in experiment [2], -17.6%.

`O=S(=O)(C1CC1)N1CC[C@]2(C[C@@H](Oc3ccccn3)CO2)C1`: the Percent Effect is -1.12% in experiment [1] and -6.89% in experiment [2].

Turning to `O=C(c1cnccn1)N1CCN(Cc2ccncc2)c2ncccc2C1`, the Percent Effect was 0.815% in experiment [1] and -1.31% in experiment [2].

As to `CCc1ccccc1CN1CC[C@@H](NC(=O)c2cccnc2)[C@H](O)C1`, the values for the Percent Effect in experiment [1] and in experiment [2] were -4.34% and -1.07%, respectively.

With `COC(=O)c1ccc(S(=O)(=O)NCc2cccnc2N(C)C)cc1`, the figures for the Percent Effect in experiment [1] and in experiment [2] were -3.4% and 12%, respectively.

On to `O=C(CCc1ccccc1)C1CCCN(C(=O)c2ncc(F)cc2F)C1` (stereo not drawn), for which the results for the Percent Effect in experiment [1] and in experiment [2] were 7.65% and 2.26%, respectively.

In the case of `O=C(NC1CCCC1)N1CCCC(c2nccn2Cc2ccncc2)C1` (stereo not drawn), the Percent Effect was -4.62% in experiment [1] and 12.8% in experiment [2].

Consider `Cc1nc(C2CCCN(C(=O)C(C)(C)n3cc(Cl)cn3)C2)no1` (stereo not drawn), for which the Percent Effect was -5.75% in experiment [1] and -14.3% in experiment [2].

For `Fc1ccc(CN2CCO[C@H]3[C@H](OCCN4CCCC4)CC[C@@H]32)cc1`, the Percent Effect in experiment [1] was 2.94%; in experiment [2] it was -20.2%.

Turning to `Cc1nn(C)c(N2CCOCC2)c1CNCc1ccnc(N(C)C)c1`, the Percent Effect in experiment [1] was -1.27%; in experiment [2], 25.6%.

Regarding `CCCn1nc2c(cc1=O)CN(CC(=O)Nc1nnc(C)s1)CC2`, the results for the Percent Effect in experiment [1] and in experiment [2] were 8.7% and -2.85%, respectively.

These data come from ChEMBL document CHEMBL3988442, “University of Dundee, Small-Polar-MMV Screening Library” (2021).
